# Results published in the supplement of paper PMC8728848.
# Only a selection was taken, and the strongest signals are over-represented in it overall.
# B1: Gal 10 (Homo sapiens), Q05315 (protein)
# chain: MSLLPVPYTEAASLSTGSTVTIKGRPLVCFLNEPYLQVDFHTEMKEESDIVFHFQVCFGRRVVMNSREYGAWKQQVESKNMPFQDGQEFELSISVLPDKYQVMVNGQSSYTFDHRIKPEAVKMVQVWRDISLTKFNVSYLKR
# How the values were obtained:
# Assay in all cases: glycan array binding signal (z-score within array); higher = stronger binding
# Settings in all cases: glycan notation: IUPAC condensed, linker removed
# [1] = molecular target: Fuc(a1-2)Gal(b1-3)[Fuc(a1-4)]GlcNAc(b1-2)Man(a1-3)[Fuc(a1-2)Gal(b1-3)[Fuc(a1-4)]GlcNAc(b1-2)Man(a1-3)]Man(b1-4)GlcNAc(b1-4)GlcNAc
# How it was run: (§1)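 Negative Z-scores can be read as non-binding. The Z-score is calculated within each array and then averaged across arrays of one protein sequence at different concentrations or buffers and across linkers. Arrays, 3228 in all, were curated from the Consortium for Functional Glycomics database and kept only where the protein sequence was available.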
# [2] = molecular target: Fuc(a1-2)Gal(b1-3)[Fuc(a1-4)]GlcNAc(b1-2)Man(a1-6)[Fuc(a1-2)Gal(b1-3)[Fuc(a1-4)]GlcNAc(b1-2)Man(a1-3)]Man(b1-4)GlcNAc(b1-4)[Fuc(a1-6)]GlcNAc
# How it was run: as §1
# [3] = molecular target: Fuc(a1-2)Gal(b1-4)GlcNAc(b1-3)Gal(b1-4)GlcNAc(b1-3)Gal(b1-4)GlcNAc
# How it was run: as §1
# [4] = molecular target: Fuc(a1-2)Gal(b1-4)[Fuc(a1-3)]GlcNAc(b1-2)Man(a1-3)[Fuc(a1-2)Gal(b1-4)[Fuc(a1-3)]GlcNAc(b1-2)Man(a1-6)]Man(b1-4)GlcNAc(b1-4)[Fuc(a1-6)]GlcNAc
# How it was run: as §1
# [5] = molecular target: Fuc(a1-2)Gal(b1-4)[Fuc(a1-3)]GlcNAc(b1-3)Gal(b1-4)[Fuc(a1-3)]GlcNAc
# How it was run: as §1
# [6] = molecular target: Fuc(a1-2)Gal(b1-4)[Fuc(a1-3)]GlcNAc(b1-3)GalNAc
# How it was run: as §1
# [7] = molecular target: Fuc(a1-2)Gal6S(b1-3)GlcNAc6S
# How it was run: as §1
# [8] = molecular target: Fuc(a1-2)[Gal(a1-3)]Gal(b1-4)GlcNAc(b1-3)GalNAc
# How it was run: as §1
# [9] = molecular target: Fuc(a1-2)[Gal(a1-3)]Gal(b1-4)GlcNAc(b1-6)GalNAc
# How it was run: as §1
# [10] = molecular target: Fuc(a1-2)[GalNAc(a1-3)]Gal(b1-3)GlcNAc(b1-3)GalNAc
# How it was run: as §1
# [11] = molecular target: Fuc(a1-2)[GalNAc(a1-3)]Gal(b1-4)GlcNAc(b1-3)Gal(b1-4)GlcNAc
# How it was run: as §1
# [12] = molecular target: Fuc(a1-2)[GalNAc(a1-3)]Gal(b1-4)GlcNAc(b1-3)[Fuc(a1-2)[GalNAc(a1-3)]Gal(b1-4)GlcNAc(b1-6)]GalNAc
# How it was run: as §1
# [13] = molecular target: Fuc(b1-3)GlcNAc
# How it was run: as §1
# [14] = molecular target: Gal(a1-3)Gal(b1-3)GlcNAc
# How it was run: as §1
# [15] = molecular target: Gal(a1-3)Gal(b1-3)[Fuc(a1-4)]GlcNAc(b1-2)Man(a1-3)[Gal(a1-3)Gal(b1-3)[Fuc(a1-4)]GlcNAc(b1-2)Man(a1-6)]Man(b1-4)GlcNAc(b1-4)GlcNAc
# How it was run: as §1
# [16] = molecular target: Gal(a1-3)Gal(b1-4)GlcNAc
# How it was run: as §1
# [17] = molecular target: Gal(a1-4)Gal(b1-4)GlcNAc(b1-3)Gal(b1-4)Glc
# How it was run: as §1
# [18] = molecular target: Gal(b1-3)Gal(b1-4)GlcNAc(b1-2)Man(a1-3)[Gal(b1-3)Gal(b1-4)GlcNAc(b1-2)Man(a1-6)]Man(b1-4)GlcNAc(b1-4)GlcNAc
# How it was run: as §1
# [19] = molecular target: Gal(b1-3)GalNAc
# How it was run: as §1
# [20] = molecular target: Gal(b1-3)GalNAc(b1-3)Gal(a1-4)Gal(b1-4)Glc
# How it was run: as §1
# [21] = molecular target: Gal(b1-4)Glc6S
# How it was run: as §1
# [22] = molecular target: Gal(b1-4)GlcNAc(b1-2)[Gal(b1-4)GlcNAc(b1-4)]Man(a1-3)[GlcNAc(b1-4)][Gal(b1-4)GlcNAc(b1-2)Man(a1-6)]Man(b1-4)GlcNAc(b1-4)GlcNAc
# How it was run: as §1
# [23] = molecular target: Gal(b1-4)GlcNAc(b1-3)Gal(b1-4)GlcNAc(b1-2)[Gal(b1-4)GlcNAc(b1-3)Gal(b1-4)GlcNAc(b1-6)]Man(a1-6)[Gal(b1-4)GlcNAc(b1-3)Gal(b1-4)GlcNAc(b1-2)Man(a1-3)]Man(b1-4)GlcNAc(b1-4)[Fuc(a1-6)]GlcNAc
# How it was run: as §1
# [24] = molecular target: Gal(b1-4)GlcNAc(b1-3)Gal(b1-4)GlcNAc(b1-3)Gal(b1-4)GlcNAc(b1-2)[Gal(b1-4)GlcNAc(b1-3)Gal(b1-4)GlcNAc(b1-3)Gal(b1-4)GlcNAc(b1-6)]Man(a1-6)[Gal(b1-4)GlcNAc(b1-3)Gal(b1-4)GlcNAc(b1-3)Gal(b1-4)GlcNAc(b1-2)Man(a1-3)]Man(b1-4)GlcNAc(b1-4)[Fuc(a1-6)]GlcNAc
# How it was run: as §1
# [25] = molecular target: Gal(b1-4)GlcNAc(b1-3)Gal(b1-4)GlcNAc(b1-3)Gal(b1-4)GlcNAc(b1-3)Gal(b1-4)GlcNAc(b1-3)Gal(b1-4)GlcNAc(b1-2)Man(a1-3)[Gal(b1-4)GlcNAc(b1-3)Gal(b1-4)GlcNAc(b1-3)Gal(b1-4)GlcNAc(b1-3)Gal(b1-4)GlcNAc(b1-3)Gal(b1-4)GlcNAc(b1-2)Man(a1-6)]Man(b1-4)GlcNAc(b1-4)GlcNAc
# How it was run: as §1
# [26] = molecular target: Gal(b1-4)GlcNAc(b1-3)Gal(b1-4)GlcNAc(b1-6)[Gal(b1-3)]GalNAc
# How it was run: as §1
# [27] = molecular target: Gal3S(b1-3)GalNAc
# How it was run: as §1
# [28] = molecular target: Gal3S(b1-4)Glc6S
# How it was run: as §1
# [29] = molecular target: Gal3S(b1-4)[Fuc(a1-3)]GlcNAc
# How it was run: as §1
# [30] = molecular target: Gal4S(b1-4)GlcNAc
# How it was run: as §1
binder,measurement,setting,value
B1,glycan array binding signal (z-score),[1],0.078
same,glycan array binding signal (z-score),[2],0.81
same,glycan array binding signal (z-score),[3],-0.692
same,glycan array binding signal (z-score),[4],-0.642
same,glycan array binding signal (z-score),[5],-1.35
same,glycan array binding signal (z-score),[6],2.13
same,glycan array binding signal (z-score),[7],0.571
same,glycan array binding signal (z-score),[8],-0.339
same,glycan array binding signal (z-score),[9],1.28
same,glycan array binding signal (z-score),[10],0.64
same,glycan array binding signal (z-score),[11],-0.116
same,glycan array binding signal (z-score),[12],3.88
same,glycan array binding signal (z-score),[13],0.585
same,glycan array binding signal (z-score),[14],-0.317
same,glycan array binding signal (z-score),[15],0.703
same,glycan array binding signal (z-score),[16],0.105
same,glycan array binding signal (z-score),[17],-0.109
same,glycan array binding signal (z-score),[18],-0.754
same,glycan array binding signal (z-score),[19],0.117
same,glycan array binding signal (z-score),[20],-0.196
same,glycan array binding signal (z-score),[21],-0.347
same,glycan array binding signal (z-score),[22],-0.708
same,glycan array binding signal (z-score),[23],2.23
same,glycan array binding signal (z-score),[24],5.64
same,glycan array binding signal (z-score),[25],3.23
same,glycan array binding signal (z-score),[26],3.3
same,glycan array binding signal (z-score),[27],-0.157
same,glycan array binding signal (z-score),[28],0.08
same,glycan array binding signal (z-score),[29],-0.495
same,glycan array binding signal (z-score),[30],-0.269
